Screen size: about 310,000 compounds; about 14,000 (4.5%) showed an effect of 50% or more. The effect is printed as a negative number. This excerpt belongs to a sample that is enriched for strong results.
molecular target: human ether-à-go-go-related gene (hERG) potassium channel (human, UniProt Q12809); experiment: primary screen, population patch clamp on CHO cells stably expressing hERG; higher = less effect of the substance
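Note: peak tail current of the secondary pulse compared with the same well before compound.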

Sequence of human ether-à-go-go-related gene (hERG) potassium channel (Q12809 whole entry, looked up): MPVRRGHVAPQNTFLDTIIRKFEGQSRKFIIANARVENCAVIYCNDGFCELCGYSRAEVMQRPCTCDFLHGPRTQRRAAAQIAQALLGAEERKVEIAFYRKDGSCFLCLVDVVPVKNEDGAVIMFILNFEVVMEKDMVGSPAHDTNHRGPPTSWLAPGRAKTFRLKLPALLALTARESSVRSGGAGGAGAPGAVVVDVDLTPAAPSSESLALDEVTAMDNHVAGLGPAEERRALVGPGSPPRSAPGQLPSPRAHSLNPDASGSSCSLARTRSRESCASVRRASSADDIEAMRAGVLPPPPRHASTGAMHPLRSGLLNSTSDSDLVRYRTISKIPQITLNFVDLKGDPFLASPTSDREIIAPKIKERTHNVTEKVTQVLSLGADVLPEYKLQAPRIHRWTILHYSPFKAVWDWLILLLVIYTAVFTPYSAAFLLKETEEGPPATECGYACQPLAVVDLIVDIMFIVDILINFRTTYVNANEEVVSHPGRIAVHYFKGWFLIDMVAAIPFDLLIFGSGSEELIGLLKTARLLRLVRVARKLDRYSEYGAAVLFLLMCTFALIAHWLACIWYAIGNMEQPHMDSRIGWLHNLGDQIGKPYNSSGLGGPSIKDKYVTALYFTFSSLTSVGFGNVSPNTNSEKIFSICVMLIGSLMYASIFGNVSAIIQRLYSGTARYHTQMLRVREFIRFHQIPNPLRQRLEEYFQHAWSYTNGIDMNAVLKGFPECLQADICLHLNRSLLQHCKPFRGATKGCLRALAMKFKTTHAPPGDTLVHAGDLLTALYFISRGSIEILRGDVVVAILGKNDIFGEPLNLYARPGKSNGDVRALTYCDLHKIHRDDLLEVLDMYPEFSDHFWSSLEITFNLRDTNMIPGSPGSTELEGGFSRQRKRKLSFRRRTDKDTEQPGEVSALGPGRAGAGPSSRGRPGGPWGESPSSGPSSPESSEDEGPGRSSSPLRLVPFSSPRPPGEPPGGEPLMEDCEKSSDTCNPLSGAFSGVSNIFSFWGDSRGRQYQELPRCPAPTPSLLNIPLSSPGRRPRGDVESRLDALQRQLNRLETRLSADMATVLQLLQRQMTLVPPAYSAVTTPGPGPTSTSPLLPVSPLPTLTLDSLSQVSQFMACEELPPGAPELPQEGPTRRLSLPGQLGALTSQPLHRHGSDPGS

Row | SMILES | hERG current change (%, negative = inhibition) at 10uM [%]
1 | COCCCNC(=O)CSc1nc2ccc(N3CCOCC3)cc2c(=O)n1CCc1ccccc1 | -59.8
2 | O=C(C1CCCO1)N1CCN(C(c2ccccc2)c2ccccc2)CC1 (stereo not shown) | 0.514
3 | COc1ccccc1C(=O)NCCCNc1ccc([N+](=O)[O-])cc1 | -19.2
4 | Cc1ccc(Nc2ccccc2)nn1 | 18.6
5 | S=C1NC[C@H](CC2CCCCC2)N1CC1CCCCC1 | -8.59
6 | COC(=O)c1cccc(NC(=O)CSc2nnc(C)n2C)c1 | 26
7 | O=C(O)C(=O)O.c1ccc(-c2ccccc2OCCN2CCCCC2)cc1 | -45.9
8 | Cc1ccc(CNC(=O)C2CCCC2)cc1 | 8.93
9 | CCCCOc1ccc(CN(CCO)CCO)cc1[N+](=O)[O-].Cl | -22
10 | CCc1cccc(NC(=S)N(CCN(C)C)C(C)c2ccncc2)c1 (stereo not shown) | -44
11 | Cc1noc(C)c1COc1cccc(C(=O)Nc2ccc3c(c2)OCO3)c1 | 9.81
12 | CCOC(=O)C1(CCCc2ccccc2)CCN(CCCn2cccn2)CC1 | -79.1
13 | Cc1c(Cc2ccccc2)sc(NC(=O)/C=C/c2cccc3ccccc23)c1C(N)=O | 20
14 | CS(=O)(=O)N1CCC(Oc2cccc(C(=O)NCCCC3CCCC3)c2)CC1 | -30.3
15 | COc1cc(C(=O)NCCCn2ccnc2)cc(OC)c1OC.Cl | 20.6
16 | O=C(N/N=C/c1ccncc1)c1cc([N+](=O)[O-])cc([N+](=O)[O-])c1O | 4.15
17 | COc1ccc(-c2nc(CN3CCCCC3c3cccnc3)c(C)o2)c(F)c1 (stereo not shown) | -35.9
18 | COc1ccc(C(=O)C2CCCN(C(=O)c3noc4c3CCCC4)C2)cc1F (stereo not shown) | -39.9
19 | Cc1c(C)n(Cc2ccccc2)c2ncnc(NCCCN(C)C)c12 | -28.4
20 | CCOc1ccc(CNc2ccc3c(c2)ncn3C)cc1 | -46.6
21 | c1ccc2sc(SCSc3nc4ccccc4s3)nc2c1 | 15.8
22 | COc1ccc(OC)c(-n2c(CN3CCC(C(N)=O)CC3)nc3ccccc3c2=O)c1 | -0.126
23 | Cc1nn(C)c(C)c1S(=O)(=O)N1CCCC(C(=O)NCCc2ccc(Cl)cc2)C1 (stereo not shown) | -0.523
24 | Cc1cccc(CN2CCC(CNC(=O)Nc3ccc(F)c(Cl)c3)CC2)c1 | -74.9

Row | SMILES | hERG current change (%, negative = inhibition) at 10uM [%]
25 | COc1ccc(Cl)cc1NC(=O)CN(C)C(=O)CCC(=O)c1cc(C)sc1C | -29.5
26 | Cc1nc(NNC(=O)c2ccc([N+](=O)[O-])cc2)cc(-c2ccccc2)n1 | -50.8
27 | O=C(CN1CCN(S(=O)(=O)c2ccccc2)CC1)N1CCCCC1 | 10.8
28 | CCOc1ccccc1C(=O)Nc1cc(Cl)ccc1O | 14.7
29 | Cc1ccccc1C(=O)N=c1c(C#N)cc2c(=O)n3cccc(C)c3nc2n1Cc1ccco1 | -46.2
30 | COC(=O)C1CC(O)CN1C(=O)c1ccco1 (stereo not shown) | 10.6
31 | COC(=O)c1ccc(N2C(=O)C3CC(C)=C(C)CC3C2=O)cc1 (stereo not shown) | 3.73
32 | Nc1ccc(O)cc1C(=O)OCC(=O)c1ccc(C2CCCCC2)cc1 | 8.51
33 | O=C1CC(NCc2ccc3c(c2)OCO3)C(=O)N1Cc1ccc2c(c1)OCO2 (stereo not shown) | -4.06
34 | OCCOCCn1c(C(CO)Nc2nc(-c3ccccc3Br)cs2)nc2ccccc21 (stereo not shown) | -72
35 | Cc1n[nH]c(=O)n1-c1ccc(C(C)C)cc1 | 18.4
36 | Cc1cccc(N2CCN(C(=O)CCNC(=O)Cn3ccc4ccccc4c3=O)CC2)c1C | -55.5
37 | Cc1cc(C)cc(C(=O)NCC(=O)OCC(=O)c2c(N)n(C)c(=O)n(C)c2=O)c1 | 17.4
38 | COc1ccc(S(=O)(=O)NCc2ccco2)cc1C(=O)N1CCOCC1 | 21
39 | COc1cccc(-n2ccnc2SCC(=O)Nc2nccs2)c1 | -6.22
40 | COc1ccc(-n2ncc3c2CC(C)(C)CC3NC(=O)C2=CC(=O)CC(C)(C)O2)cc1 (stereo not shown) | -68.3
41 | COc1ccc(C2C(=O)N(C3CCCCC3)CC(=O)N2Cc2ccco2)cc1 (stereo not shown) | -53.7
42 | CCOC(=O)C1CCCN(C(=O)c2cc(S(=O)(=O)N3CCCCC3)c[nH]2)C1 (stereo not shown) | 14.5
43 | NC(=O)c1ccc(-n2nnnc2SCC(=O)Nc2ccccc2F)cc1 | 18.9
44 | COC(=O)C1C(=O)N2CCCSC2=C(C#N)C1c1cccs1 (stereo not shown) | 1.49
45 | COc1cc(/C=C/C(=O)Nc2ccc(C)cc2)cc(OC)c1OC | -2.49
46 | CCCn1c(N2CCN(S(=O)(=O)Cc3ccccc3)CC2)nc2ccccc21 | 4.46
47 | Cc1sc2ncnc(N3CCC(C(=O)NCC(=O)Nc4ccc(F)c(F)c4)CC3)c2c1C | -67.2
48 | CN1CCN(c2ccc([N+](=O)[O-])cc2NC(=O)c2cccs2)CC1 | -55.2

Row | SMILES | hERG current change (%, negative = inhibition) at 10uM [%]
49 | CCn1c(C2CC(=O)N(c3cc(C)cc(C)c3)C2)nc2ccccc21 (stereo not shown) | -2.71
50 | CN(Cc1ccccc1)c1nc2c(c(=O)[nH]c(=O)n2C)n1CCCc1ccccc1 | -51.8
51 | CCCCn1c(N)c(N(CCOC)C(=O)CSCc2cccc(C)c2)c(=O)[nH]c1=O | 9.08
52 | CCOc1ccc(-c2nc(CSCC(=O)NCCN3CCOCC3)c(C)o2)cc1 | 11.3
53 | CCOC(=O)c1ccc(NC(=O)CCc2nc(-c3cccc(C)c3)no2)cc1 | 7.13
54 | COc1cccc(-c2nc(N3CCN(c4ccccc4)CC3)c3ccccc3n2)c1O | 0.912
55 | CC(=O)Nc1ccc(N2C(=O)CSC2c2ccc([N+](=O)[O-])cc2)cc1 (stereo not shown) | -11.3
56 | CCC(C)C(=O)Nc1nnc(SCC(=O)Nc2ccccc2F)s1 (stereo not shown) | 10.1
57 | COc1ccc(CCN2CCCC(CN(C)Cc3cccc(OC)c3)C2)cc1 (stereo not shown) | -60.6
58 | Cc1ccc(-n2c(=O)cc(NCc3cccnc3)[nH]c2=O)cc1 | -65.5
59 | CC(/C=C/c1ccco1)=N\NC(=O)c1cc(C)[nH]n1 | 5.55
60 | Cc1cccc(NC(=O)Nc2cccc(Oc3c(F)c(F)c(F)c(F)c3F)c2)c1 | 8.83
61 | COc1ccc(OC)c(S(=O)(=O)NCC(c2ccc3c(c2)OCO3)N2CCOCC2)c1 (stereo not shown) | -28.4
62 | O=C(NCCCn1ccnc1)C(Cc1ccc([N+](=O)[O-])cc1)N1C(=O)c2ccccc2C1=O (stereo not shown) | -62.3
63 | O=C(CCS(=O)(=O)c1ccccc1)N1CCN(c2ccc(F)cc2)CC1 | -35.9
64 | O=C1CC(NS(=O)(=O)c2ccc([N+](=O)[O-])cc2)CN1c1ccc(Cl)cc1 (stereo not shown) | -66.6
65 | C1CCC(NC2=NCCC2)CC1.Cl | -1.01
66 | CNC(=O)c1ccc(NC(=O)c2cc(S(=O)(=O)N3CCOCC3)ccc2N2CCCC2)cc1 | 7.71
67 | CCC1CCCCN1Cc1nc(Cc2ccccc2Cl)no1 (stereo not shown) | -10.4
68 | Cc1cc(C)n(CCC(=O)Nc2cccc(F)c2)n1 | 5.83
69 | O=C(O)CCC(=O)N(Cc1cccs1)Cc1cccs1 | -2.07
70 | COCCCNCCCOc1ccc(Cl)cc1Br | -39.2
71 | O=C(CCC(=O)n1ncc2ccccc21)NCc1ccc(F)cc1 | -18.1
72 | CC(C)(C)c1ccc(COC(=O)CNC(=O)CNC(=O)Cc2ccccc2)cc1 | -6.93

Row | SMILES | hERG current change (%, negative = inhibition) at 10uM [%]
73 | CCc1cc(=O)oc2cc(C)cc(OC(C)C(=O)NCCCn3ccnc3)c12 (stereo not shown) | -30.9
74 | c1cc2c(cc1C1=NNC(=NC3CC3)SC1)OCCO2 | 16.8
75 | N#C/C(=C\C=C\c1ccccc1)C(=O)NCc1ccco1 | -3.85
76 | Cc1ccc(S(=O)(=O)CCC(=O)N2CCc3ccccc32)cc1 | -16
77 | O=C(CCC1CCCC1)Nc1ccon1 | 12.2
78 | Cc1ccc(C(=O)NCC(=O)NC2CCC(C)CC2)s1 (stereo not shown) | 2.47
79 | Cc1cc(-c2ccccc2)nc(SCc2ccc(C(=O)O)o2)n1 | -3.89
80 | O=C(Cn1cnc2scc(-c3cccc([N+](=O)[O-])c3)c2c1=O)NCc1ccco1 | -54
81 | CCOC(=O)N1CCN(CC(O)c2ccc3cc[nH]c3c2)CC1 (stereo not shown) | -30.4
82 | Cc1ccc2[nH]c3c(N4CCOCC4)ncnc3c2c1 | -0.757
83 | COC(=O)C1C2c3ccccc3OC1(C)N=c1s/c(=C/c3cn(C)nc3C)c(=O)n12 (stereo not shown) | 11.2
84 | CCCN1C2CCCC1CC(NC(=O)c1cccc(OC)c1)C2 (stereo not shown) | -16.4
85 | Cc1sc(NC(=O)c2ccc(Br)s2)c(C(N)=O)c1C | 17.5
86 | CCOC(=O)c1c(NC(=O)CN2CCN(C(=O)c3ccco3)CC2)sc(C)c1C | -8.41
87 | CC(NCC1(N2CCOCC2)CCCCC1)C(=O)N1CCc2ccccc21.O=C(O)C(=O)O (stereo not shown) | -5.73
88 | CCOC(=O)N1CCN(C(=O)c2ccc(OC)c(OC)c2)CC1 | 18.5
89 | Cc1cc(/C=N/n2cnnc2)c(C)n1-c1cccc(Cl)c1 | -22.2
90 | O=C(COc1ccc([N+](=O)[O-])cc1)N(Cc1ccccc1)Cc1ccccc1 | -41.5
91 | CC1CCN(CCc2nc3cc(NC(=O)COc4ccc(Cl)cc4)ccc3n2C)CC1 | -74.7
92 | CC1CCN(S(=O)(=O)c2ccc3c(c2)N(CC(=O)NCc2cccnc2)C(=O)CS3)CC1 | -53.3
93 | Cc1ccc(CNC(=O)CCn2cc(-c3ccc(C)cc3)nc2-c2ccncc2)cc1 | -45.1
94 | COc1cc(O)c(C(CCN2CCCCC2)c2ccc(N(C)C)cc2)c(OC)c1 (stereo not shown) | -8.43
